Potency and outcome data for nine compounds are collected here from PubChem BioAssay (Tox21).

A number with no mark means an inactive call. Results filed as inconclusive are left out. Calls of active or inactive are those of the source. Unless noted, calls follow the shape of the dose curve; as a rule, active = well fitted curve in the direction sought with a large enough effect in the repeat runs; inconclusive = weak or mixed curves; inactive = no such curve, though single readings can be large; an effect the other way counts as inactive or inconclusive.

Assay [1] in a line: qHTS assay to identify small molecule antagonists of the estrogen receptor alpha (ER-alpha) signaling pathway using the BG1 cell line in the presence of 0.1 nM 17-beta-estradiol - cell viability counter screen (AID 1259241). Also: nearly all actives have a fitted effect of over 40% in size. In short, it runs like this: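 Live-cell protease activity (CellTiter-Fluor fluorescence, 30 min) was read in the same wells after VM7Luc4E2 cells had been exposed to compounds with 0.1 nM 17beta-estradiol for 22 hr at 37C.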
Background: qHTS replaces the single test concentration by a dilution series.

Assay [2] can be described thus: qHTS assay to identify small molecule antagonists of the androgen receptor (AR) signaling pathway using the MDA cell line in the presence of 0.5 nM R1881 - cell viability counter screen (AID 1259242). Also: nearly all actives have a fitted effect of over 45% in size. In short, it runs like this:
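Cells seeded at 3,000/well and allowed 5 hr at 37C, 0% CO2 before compound transfer and R1881 (0.5 nM final) addition; 16 hr later, live-cell protease fluorescence indicated cytotoxicity.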

Assay [3] is described as follows: qHTS assay to identify small molecule HDAC inhibitors (AID 1259364).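 Also: wild-type HCT-116 cells with endogenous class I/II HDAC activity; top concentration of the series differs between compounds; nearly all actives have a fitted effect of over 45% in size.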 In short, it runs like this:
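HCT-116 wt cells, 1,500/well, overnight attach. Compounds (DMSO) 2 h, 37 °C. HDAC-Glo I/II, 30 min RT. Luminescence.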

The nature of assay [4]: qHTS assay to identify small molecule HDAC inhibitors - cell viability counter screen (AID 1259365). Also: series mostly up to about 92 µM; nearly all actives have a fitted effect of over 50% in size. In short, it runs like this: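 HCT-116 (wild type), 1,500 cells/well, overnight 37C/5% CO2; compound in DMSO 2hr; CellTiter-Glo 30min RT; luminescence read.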
Assay [5] in a line: qHTS assay to identify small molecule agonists of the sonic hedgehog signaling (Shh) pathway - cell viability counter screen (AID 1259366). Also: nearly all actives have a fitted effect of over 50% in size. In short, it runs like this: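 CellTiter-Fluor fluorescence read-out, 1 hr at 37C, added after 23hr compound exposure. Cells: 3T3 Gli1-Luc, an NIH/3T3 clone with stably integrated Gli1-Luc reporter, plated 4hr before compound.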
Assay [6] can be described thus: qHTS assay to identify small molecule antagonists of the sonic hedgehog signaling (Shh) pathway - cell viability counter screen (AID 1259367). Also: nearly all actives have a fitted effect of over 55% in size. In outline: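 Fluorescence read-out (CellTiter-Fluor, 1 hr at 37C) taken after 23 hr compound treatment of 3T3 Gli1-Luc cells stimulated with conditioned medium. Cells were seeded at 2,000 per well and pre-incubated 4 hr.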

Assay [7] in a line: qHTS assay to identify small molecule agonists of the sonic hedgehog signaling (Shh) pathway (AID 1259368; calls by dose curve;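 also: NIH/3T3-derived 3T3Gli1-Luc cells carrying a stable Gli1-driven firefly luciferase reporter; series mostly up to about 92 µM; nearly all actives have a fitted effect of over 15% in size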). In short, it runs like this:
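Following a 24 hr incubation with DMSO-dissolved compounds at 37 C, 5% CO2, Gli1-Luc NIH/3T3-derived cells received luciferase reagent for 30 min at room temperature prior to luminescence measurement.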

Assay [8] can be described thus: qHTS assay to identify small molecule antagonists of the sonic hedgehog signaling (Shh) pathway (AID 1259369; calls by dose curve; also: nearly all actives have a fitted effect of over 45% in size; also: potency is read from the fitted curve at half-maximal effect). In short, it runs like this:
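Read-out is luminescence from a firefly luciferase gene controlled by the Gli1 response element, in 3T3Gli1-Luc cells pre-incubated 4hr then exposed to compounds and conditioned medium for 24hr.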

For assay [9], the target named is Estrogen receptor beta (Homo sapiens) (UniProt Q92731). Briefly: qHTS assay to identify small molecule agonists of the estrogen receptor beta (ER-beta) signaling pathway (AID 1259377; active = well fitted activation curve with a large enough effect in the signal ratio in the repeat runs, not every such curve was filed as active; the % refers to the signal ratio). In short, it runs like this: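 Beta-lactamase reporter readout: fluorescence of LiveBLAzer B/G FRET substrate after 2 h at room temperature, following 16 h compound treatment of ER-beta-UAS-bla HEK293T cells at 37C in 2% charcoal-stripped FBS medium.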

The target is the same in assay [10]. Briefly: qHTS assay to identify small molecule antagonists of the estrogen receptor beta (ER-beta) signaling pathway (AID 1259378; active = well fitted inhibition curve with a large enough effect in the signal ratio in the repeat runs, not every such curve was filed as active; the % refers to the signal ratio). In outline:
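ER-beta-UAS-bla HEK293T cells in 2% charcoal-stripped FBS medium treated with compound plus 1nM final 17-beta-estradiol for 16 hr at 37C. Beta-lactamase reporter read by FRET substrate fluorescence after 2 hours at room temperature.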

The nature of assay [11]: qHTS assay to identify small molecule agonists of the androgen receptor (AR) signaling pathway in the presence of an antagonist - cell viability counter screen (AID 1259379).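 Also: MDA-kb2 human breast cancer cells carrying an MMTV luciferase reporter; series mostly up to about 92 µM; nearly all actives have a fitted effect of over 25% in size.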 In short, it runs like this:
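Each compound was tested at 15 concentrations on MDA-kb2 cells in the presence of 3.0uM nilutamide. Viability was measured by CellTiter-Fluor fluorescence after a 16 hr incubation at 37C in a CO2-free atmosphere.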

The nature of assay [12]: qHTS assay to identify small molecule agonists of the estrogen receptor beta (ER-beta) signaling pathway - cell viability counter screen (AID 1259380). Also: nearly all actives have a fitted effect of over 30% in size. In outline:
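Compounds dissolved in DMSO were pin-transferred onto ER-beta-UAS-bla HEK293T cells that had settled 6 hr, and exposure ran 16 hr at 37C. Following the reporter read, CellTiter-Glo luminescence after 30 min at room temperature indicated cytotoxicity.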

A short description of assay [13]: qHTS assay to identify small molecule antagonists of the estrogen receptor beta (ER-beta) signaling pathway - cell viability counter screen (AID 1259382). Also: series mostly up to about 92 µM; nearly all actives have a fitted effect of over 55% in size. In short, it runs like this:
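CellTiter-Glo ATP luminescence measured after the LiveBLAzer read in the same wells; ER-beta-UAS-bla HEK293T cells, 16 hr compound treatment with 1nM 17-beta-estradiol agonist at 37C, 5% CO2.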

A short description of assay [14]: qHTS assay to identify small molecule agonists or antagonists of the thyroid stimulating hormone receptor (TSHR) signaling pathway - wild type cell line counter screen (AID 1259384; calls by dose curve). In short, it runs like this:
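Wild-type Hek293 cells, 800/well, 18 h at 37C, then compound with Ro20-1724 for 30 min RT. cAMP by HTRF (cAMP-d2/anti-cAMP cryptate), 1 h RT, fluorescence read. 15 concentrations, triplicates.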

Assay [15] has as its target Thyrotropin receptor (Homo sapiens) (UniProt P16473). Description: qHTS assay to identify small molecule antagonists of the thyroid stimulating hormone receptor (TSHR) signaling pathway (AID 1259385; calls by dose curve; also: nearly all actives have a fitted effect of over 20% in size). In outline:
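TSHR-HEK293 cells (800/well) plated 18 h, then compounds with Ro20-1724 and TSH at 1.5 ng/mL final, 30 min at room temperature. cAMP quantified by HTRF (cAMP-d2/anti-cAMP-cryptate, 1 h); 15 concentrations in triplicate.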

The nature of assay [16]: qHTS assay to identify small molecule phospholipidosis (PLD) inducers (AID 1259344; active = well fitted curve in the direction sought with a large enough effect; an effect the other way counts as inactive or inconclusive). In outline: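 Read-out is LipidTOX Red fluorescence (ex 595/em 615) imaged in HepG2 cells after 24 h compound exposure at 37 C, with Hoechst nuclear counterstain (ex 352/em 461) allowing per-cell normalisation.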

Sequence of Thyrotropin receptor (Homo sapiens) (P16473 whole entry, looked up): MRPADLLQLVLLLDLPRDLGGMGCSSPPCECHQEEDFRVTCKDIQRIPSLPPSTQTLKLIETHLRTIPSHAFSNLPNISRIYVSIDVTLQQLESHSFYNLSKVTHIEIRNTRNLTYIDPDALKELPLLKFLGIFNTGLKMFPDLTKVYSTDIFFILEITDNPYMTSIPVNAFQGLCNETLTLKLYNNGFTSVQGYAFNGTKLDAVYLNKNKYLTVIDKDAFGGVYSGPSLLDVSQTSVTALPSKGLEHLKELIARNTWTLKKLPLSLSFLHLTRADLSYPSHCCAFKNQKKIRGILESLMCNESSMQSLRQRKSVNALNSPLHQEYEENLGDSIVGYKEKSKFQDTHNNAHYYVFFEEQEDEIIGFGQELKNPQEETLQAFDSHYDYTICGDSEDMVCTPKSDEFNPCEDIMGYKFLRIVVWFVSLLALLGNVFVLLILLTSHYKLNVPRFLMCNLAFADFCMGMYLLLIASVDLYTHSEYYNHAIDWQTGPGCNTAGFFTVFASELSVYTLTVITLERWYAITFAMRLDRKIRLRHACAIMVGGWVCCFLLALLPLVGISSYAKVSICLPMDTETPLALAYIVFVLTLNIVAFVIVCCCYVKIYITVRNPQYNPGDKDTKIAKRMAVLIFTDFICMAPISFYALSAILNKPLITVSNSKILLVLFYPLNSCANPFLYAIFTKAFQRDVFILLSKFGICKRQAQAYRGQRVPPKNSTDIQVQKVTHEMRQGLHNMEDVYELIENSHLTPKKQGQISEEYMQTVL
Sequence of Estrogen receptor beta (Homo sapiens) (Q92731 whole entry, looked up): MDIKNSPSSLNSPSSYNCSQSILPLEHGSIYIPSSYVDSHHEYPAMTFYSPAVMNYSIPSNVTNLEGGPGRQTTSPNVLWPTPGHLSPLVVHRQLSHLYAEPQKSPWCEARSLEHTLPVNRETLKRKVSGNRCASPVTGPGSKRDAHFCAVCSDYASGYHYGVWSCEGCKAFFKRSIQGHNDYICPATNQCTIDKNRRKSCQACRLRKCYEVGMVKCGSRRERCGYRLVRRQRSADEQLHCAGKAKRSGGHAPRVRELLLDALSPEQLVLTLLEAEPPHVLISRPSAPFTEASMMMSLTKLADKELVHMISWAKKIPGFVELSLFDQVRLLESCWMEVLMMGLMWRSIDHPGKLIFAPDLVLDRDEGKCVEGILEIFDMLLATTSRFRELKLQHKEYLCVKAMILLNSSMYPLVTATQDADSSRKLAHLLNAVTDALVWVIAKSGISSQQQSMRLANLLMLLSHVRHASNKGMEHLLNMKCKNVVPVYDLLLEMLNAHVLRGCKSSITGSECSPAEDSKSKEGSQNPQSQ

Regarding `CC(=O)OCC(=O)[C@@]1(O)CC[C@H]2[C@@H]3CCC4=CC(=O)C=C[C@]4(C)[C@@]3(F)[C@@H](O)C[C@@]21C`, the Potency result in assay [1], in [2], in assay [3], in assay [5], in assay [6] and in [7] was “inactive” in each case. Also, the Potency result in assay [8], in assay [9], in [10], in [11], in [12] and in [13] was “inactive” each time. Also, the Potency entry in assay [15] was “inactive”. Also, the compound was classed as inactive in assay [4] and in [14].

Turning to `Cc1c(-c2cccnc2)c2ccccc2n1CCCCC(=O)O`, the Potency entry in assay [1], in assay [2], in assay [3], in assay [5], in assay [6] and in assay [7] was “inactive” each time. The Potency entry in assay [8], in assay [9], in assay [10], in [11], in [12] and in assay [13] was “inactive” each time. Moreover, the Potency entry in [15] is “inactive”. Also, the call in assay [4] and in assay [14] was inactive.

`CC(=O)S[C@H](C(=O)N[C@H]1Cc2ccccc2[C@H]2CCC[C@@H](C(=O)O)N2C1=O)C(C)C`: the Potency entry in assay [1], in [2], in [3], in [5], in assay [6] and in [7] was “inactive” each time. For the same compound, the Potency entry in [8], in assay [11], in assay [13] and in assay [15] was “inactive” in each case. Also, in [4], the compound was called inactive.

Take `CC(=O)CC/C=C(\C)CC/C=C(\C)CC/C=C(\C)CCC=C(C)C`: the Potency entry in [1], in [2], in assay [16], in [3], in [5] and in assay [7] was “inactive” each time. The Potency entry in assay [8], in assay [9], in assay [10], in assay [11], in assay [12] and in assay [13] was “inactive” throughout. In assay [4], the compound was called inactive.

In the case of `C[C@H](CN1CCCC1)C(=O)c1ccc(C(F)(F)F)cc1`, the Potency result in assay [1], in assay [2], in assay [3], in assay [5], in assay [6] and in [7] was “inactive” each time. Moreover, the Potency result in assay [8], in assay [9], in [11] and in [13] was “inactive” each time. Further, the compound was classed as inactive in assay [4] and in assay [14].

As to `CS(C)=O`, the Potency result in assay [1], in assay [2], in assay [3], in assay [5], in assay [6] and in assay [7] was “inactive” in each case. Also, the Potency entry in assay [11], in assay [12], in assay [13] and in [15] was “inactive” each time. The outcome in assay [4] and in assay [14] was inactive. For the same compound, the Potency in assay [8] is 68.6 µM (active).

As for `CCC(=O)O[C@@H]1C[C@H]2CC[C@]1(C)C2(C)C`, the Potency result in assay [1], in assay [2], in assay [3], in [5], in assay [6] and in [7] was “inactive” each time. Further, the Potency result in assay [8], in assay [9], in [10], in [11], in [12] and in assay [13] was “inactive” each time. For the same compound, in assay [4], the result was inactive.

`O=[N+]([O-])c1ccc(Cl)cc1Cl`: the Potency result in assay [1], in assay [2], in assay [3], in [5], in [6] and in [7] was “inactive” each time. The Potency result in assay [8], in assay [11], in [12], in assay [13] and in assay [15] was “inactive” throughout. Also, the compound was called inactive in [4] and in assay [14].

With `FC1(F)C(F)(F)C(F)(F)C2(F)C(F)(C1(F)F)C(F)(F)C(F)(F)C1(F)C(F)(F)C(F)(F)C(F)(F)C(F)(F)C12F` (centres undefined), the Potency entry in assay [1], in assay [2], in assay [3], in assay [5], in assay [6] and in assay [7] was “inactive” in each case. Further, the Potency entry in assay [8], in [9], in assay [11], in assay [12], in assay [13] and in [15] was “inactive” each time. In addition, the outcome in [4] and in assay [14] was inactive.
